Molecules are shown by their SMILES. Results filed as inconclusive are left out. Activity calls are given as the source filed them. Calls come from the whole dose curve; as a rule, active = well fitted inhibition curve with a large enough effect; inconclusive = small, poorly fitted or top-dose-only effect; inactive = no such curve, though single readings can be large or run the other way.
Potency is the fitted concentration of half-maximal effect.

This experiment is described as follows: InCell qHTS Assay for Inhibitors of the mTORC1 Signaling Pathway in MEF (Tsc2-/-, p53-/-) Cells: Hit Validation.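 Note: phospho-S6 Ser235/236 signal normalized to propidium iodide cell count per well; nearly all actives have a fitted effect of over 75% in size.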 The settings on record: phospho-rpS6 immunofluorescence, 24 h; activity change, negative = inhibition: at 38.3 µM (top of the series). A general note: In qHTS, concentration-response curves come from the screen itself.
For the compound `N#C/C(=C\c1ccc(-c2ccc(F)cc2F)o1)c1nc2ccccc2[nH]1`, the activity change, negative = inhibition is -27.3%.

As for `CCOC(=O)N1CCN(Cc2nc3cc(NC(C)=O)ccc3n2C(C)C)CC1`, the activity change, negative = inhibition was -100%.

Turning to `CC1=Nc2cc(C(=O)NC3CCCC3)ccc2Sc2ccc(Br)cc21`, the activity change, negative = inhibition is -100%.

Take `Cc1cccc(Oc2coc3cc(OCC(=O)NC4CCCCC4)ccc3c2=O)c1`: the activity change, negative = inhibition is -100%.

`CCCCS(=O)(=O)c1oc(-c2ccc(F)cc2)nc1S(=O)(=O)c1ccc(C)cc1`: the Potency is 5.85 µM (active).

Consider `COc1ccc(S(=O)(=O)N(C(=O)c2ccncc2)c2ccc3oc(C)c(C(C)=O)c3c2)cc1`, for which the activity change, negative = inhibition was -100%.

Turning to `CCCN1C(=O)C(O)(CC(=O)c2ccc(C(C)C)cc2)c2ccccc21` (stereo unspecified), the activity change, negative = inhibition was -100%.

Turning to `CCCN(c1ccccc1CC)S(=O)(=O)c1ccc2c(c1)CC(C)N2C(=O)C1CC1` (stereo unspecified), the activity change, negative = inhibition was -100%.

For the compound `Cc1cccc(-c2nc3c(cnn3-c3ccccc3)c(=O)n2-c2ccc(Br)cc2)c1`, the activity change, negative = inhibition was -100%.

On to `CCN(c1ccccc1)S(=O)(=O)c1cc(C(=O)Nc2ccc(Br)cc2)ccc1F`, for which the activity change, negative = inhibition was -100%.

For the compound `COC(=O)c1cc2sc(C)cc2n1Cc1ccccc1`, the activity change, negative = inhibition was -100%.

Consider `CCOc1ccc(N(CC(=O)Nc2ccccc2CC)S(=O)(=O)c2c(C)noc2C)cc1`, for which the activity change, negative = inhibition was -100%.

As to `O=C(NCc1ccccc1Cl)C(=O)NCC(c1cccs1)S(=O)(=O)c1cccs1` (stereo unspecified), the activity change, negative = inhibition was -100%.

`O=C(CN1C(=O)C(c2ccc(F)cc2)=NC12CCCCCC2)Nc1ccccc1Cl`: the activity change, negative = inhibition is -100%.

As for `Cc1cccc(N2CCN(C(=O)c3ccc(CS(=O)c4cccc(Cl)c4)o3)CC2)c1C` (stereo unspecified), the activity change, negative = inhibition is -17.3%.

Turning to `COc1cccc(-n2c(-c3ccc(C)cc3)cc3c2CC(C)(C)CC3=O)c1`, the activity change, negative = inhibition is -6.41%.
